This is part of a sample that, as a whole, favours compounds with a hit. Of some 83,000 tested, about 20% had one in any assay.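 Method: cells in 96-well plates; compound added at one concentration; 48 h incubation; percent growth measured; values under 10 scored active.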 Unmarked numbers belong to inactive results. Active and inactive are the calls of the source.
How the values were obtained:
Assay in all cases: NCI-60 one-dose screen, 48 h (100 = growth as untreated, 0 = no growth, -100 = all killed)
Conditions in all cases: 10 µM unless noted
HCT-15 colon = system: HCT-15 colon
HT29 colon = system: HT29 colon
SNB-75 CNS = system: SNB-75 CNS
SNB-19 CNS = system: SNB-19 CNS
PC-3 prostate = system: PC-3 prostate
SK-MEL-5 melanoma = system: SK-MEL-5 melanoma
UACC-62 melanoma = system: UACC-62 melanoma
LOX IMVI melanoma = system: LOX IMVI melanoma
SK-MEL-28 melanoma = system: SK-MEL-28 melanoma
SK-MEL-2 melanoma = system: SK-MEL-2 melanoma
EKVX NSCLC = system: EKVX NSCLC
SN12C renal = system: SN12C renal
UO-31 renal = system: UO-31 renal
TK-10 renal = system: TK-10 renal
ACHN renal = system: ACHN renal
CAKI-1 renal = system: CAKI-1 renal
A498 renal = system: A498 renal
CCRF-CEM leukemia = system: CCRF-CEM leukemia
MOLT-4 leukemia = system: MOLT-4 leukemia

SMILES	growth (HCT-15 colon)	growth (HT29 colon)	growth (SNB-75 CNS)	growth (SNB-19 CNS)	growth (PC-3 prostate)	growth (SK-MEL-5 melanoma)	growth (UACC-62 melanoma)	growth (LOX IMVI melanoma)	growth (SK-MEL-28 melanoma)	growth (SK-MEL-2 melanoma)	growth (EKVX NSCLC)	growth (SN12C renal)	growth (UO-31 renal)	growth (TK-10 renal)	growth (ACHN renal)	growth (CAKI-1 renal)	growth (A498 renal)	growth (CCRF-CEM leukemia)	growth (MOLT-4 leukemia)
CCN(CC)CCCC(Cc1ccccc1)Nc1c2ccc(Cl)cc2nc2ccc(OC)cc12 (stereo not given)	2.58% (active)	16.3%	10.6%	34.7%	44.8%	-93.6% (active)	-61.2% (active)	-67.8% (active)	-79.3% (active)	7.91% (active)	26.6%	73.6%	-39.6% (active)	-2.6% (active)	-39.2% (active)	32.6%	46.8%	-0.463% (active)	4.64% (active)
CN1CCN(Cc2ccc(NC(=O)c3cncc(C#Cc4cnc(N)cc4C#N)c3)cc2C(F)(F)F)CC1	15.4%	5.78% (active)	33.2%	39.1%	11.7%	9.34% (active)	-12.9% (active)	-84.6% (active)	0.973% (active)	-65.9% (active)	34.3%	13.5%	1.25% (active)	19.4%	10.3%	-9.35% (active)	-8.99% (active)	6.94% (active)	4.83% (active)
CCSc1ccnc(N)n1	102%	113%	95.2%	103%	96%	107%	99%	99.9%	114%	106%	104%	106%	97.7%	101%	96.8%	82.1%	98.1%	97.3%	124%
Cc1ccc2c(c1)nc(C)n2-c1ncnc2c1CC(C)c1cc(O)ccc1N2C (stereo not given)	26.7%	36.8%	25.3%	48.7%	29.6%	23.7%	39.3%	43%	61.1%	21.4%	44.2%	52.3%	47.9%	56.1%	49.5%	42.4%	6.65% (active)	–	13.4%
Nc1ncnc2c1N=C(c1ccc(F)cc1)CC(c1cccc(Nc3ccnc4cc(Cl)ccc34)c1)N2 (stereo not given)	48.4%	62.8%	72.7%	82%	66.3%	72%	89.5%	68.2%	95.3%	89.1%	64.9%	79.7%	59.6%	105%	96.3%	70.5%	92.3%	74.1%	39.6%
Nc1ccc(Br)cc1C(F)(F)F	106%	108%	109%	104%	105%	103%	108%	99.2%	121%	104%	109%	99.8%	88.1%	108%	96.5%	104%	107%	101%	108%
CN1C(=O)N2CN3CCCN(C3)CN3C(=S)NC1C23 (stereo not given)	103%	95.2%	93.4%	99.3%	98.4%	100%	101%	98.7%	119%	108%	104%	97.7%	99.5%	108%	118%	98%	98.9%	90.2%	111%
CSc1ccc2c3c(n(CCCn4ccnc4)c(=O)c2c1)-c1ccccc1C3=O	61.1%	27.1%	51.6%	33.2%	45.6%	19.5%	19.8%	1.75% (active)	78.5%	97.1%	84.4%	45.1%	26.3%	83.1%	12.4%	24.6%	68.5%	15.6%	-3.86% (active)
C(=C(\C1=NCCN1)n1ccc2ccccc21)/c1ccccc1	99.6%	103%	80.7%	99.9%	95.5%	98.3%	93.5%	93.3%	106%	106%	92.8%	98.3%	–	89.2%	95.9%	80.7%	102%	100%	97.8%
Cc1cccc(N=Nc2cccc(C)c2)c1	96.3%	102%	132%	92.4%	104%	105%	92.8%	105%	107%	110%	96.2%	96.7%	86.8%	114%	99.8%	96.2%	93.8%	108%	111%
Nc1nc(N)c2c(n1)NC(c1cccc(Nc3ccnc4cc(C(F)(F)F)ccc34)c1)CC(c1ccc3c(c1)OCO3)=N2 (stereo not given)	37.4%	23.8%	78.7%	76.5%	48.5%	66.4%	90.6%	65.7%	96.3%	61.6%	76.7%	81.6%	69.2%	90.1%	102%	59.6%	87.9%	50.9%	29%
C[C@H]1[C@H](C)CC[C@]2(C(=O)NCCNCCN)CC[C@]3(C)C(=CC[C@@H]4[C@@]5(C)CCC(=O)C(C)(C)[C@@H]5CC[C@]43C)[C@H]12	13.1%	4.06% (active)	65%	71.6%	38.5%	85.3%	77.5%	-76.7% (active)	81.5%	91.4%	79.4%	68.2%	60.3%	74%	77.1%	61.5%	75%	-11.7% (active)	-9.76% (active)
COc1ccc(-c2nc3c(c(-c4ccc(Cl)cc4)nn3-c3ccccc3)c(-c3ccccc3)c2C#N)cc1	109%	101%	85.7%	103%	91.3%	100%	98.5%	101%	108%	109%	107%	105%	101%	120%	107%	94.8%	111%	102%	102%
C=C[C@@]1(C)CC(=O)[C@@H](C(C)(C)c2cn(C)c3ccc(Br)cc23)C[C@@H]1O[Si](C)(C)C(C)(C)C	102%	103%	102%	98.9%	84.1%	104%	93.7%	90.4%	100%	97.8%	99.3%	97.6%	94%	98.1%	111%	90.2%	106%	89.5%	94.7%
CCOC(=O)NCCCC(=O)NCCc1ccccc1	118%	110%	109%	108%	99.5%	99.8%	107%	94.2%	114%	110%	112%	106%	90.3%	104%	111%	99.5%	106%	–	101%
Cc1c2cnccc2c(C)c2c1c1cc(CO)ccc1n2C	-10.9% (active)	-16.3% (active)	-45.1% (active)	-22.2% (active)	-9.48% (active)	-96.8% (active)	-74.7% (active)	-63.5% (active)	-69.5% (active)	-75.5% (active)	-15.2% (active)	–	-32.6% (active)	-27.7% (active)	-36.4% (active)	-28.3% (active)	-67.1% (active)	-7.79% (active)	-10.8% (active)
